The record followed here is PubChem BioAssay (NCI).

The panel holds about 83,000 compounds, 20% with a hit somewhere; the sample as a whole holds those more often.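 In brief: 96-well plates, 48 h treatment, single concentration, percent growth endpoint.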 Values without a mark were called inactive. The source made the active and inactive calls. The calls were made as follows: active = growth percent below 10; inactive = the rest.

The subject of the assay is SK-MEL-2 melanoma. Description: NCI-60 one-dose screen, 48 h (100 = growth as untreated, 0 = no growth, -100 = all killed). As to conditions: 10 µM unless noted.
With `Cc1ccc2c(NCCCN(C)C)c3c(C)nn(C)c3nc2c1`, the growth is 44%.

For `CCc1ccccc1NC(=O)c1sc2nc3c(cc2c1N)C(=O)CCC3`, the growth was 19.9%.

Regarding `C#Cc1nc(Nc2cc(C)[nH]n2)c2ccccc2n1`, the growth is -53.2% (active).

Consider `CC(=O)Oc1cc2cnc3c4cc(OC(C)=O)c(OC(C)=O)cc4ccc3c2cc1OC(C)=O`, for which the growth was 56.3%.

Take `Cc1cc(Nc2nc(-c3cccnc3)nc3ccccc23)n[nH]1`: the growth was 38.8%.

Turning to `CNC(=S)N/N=C/CSC/C=N/NC(=S)NC`, the growth was 98.7%.

`COc1ccc(CN(c2ccc(C)cc2)C2OC(=O)c3ccccc32)cc1OC` (configuration not stated): the growth was 95.3%.

On to `COc1cccc(-n2cc(-c3nc(Nc4cc(C)[nH]n4)c4ccccc4n3)nn2)c1`, for which the growth is 50.9%.

Turning to `COc1cc(OC)c(/C=C/c2cc[n+](C)c3ccccc23)c(OC)c1`, the growth was -8.65% (active).

For the molecule `Cc1nn(-c2nc3ccccc3[nH]2)c2c1C(c1ccc3c(c1)OCO3)CC(=O)N2` (configuration not stated), the growth was 52.9%.

On to `CC1(C)OCC2OC3(C(=O)O)OC(C)(C)OC3C2O1` (configuration not stated), for which the growth was 105%.

With `NCc1cn2cc(Cl)sc2n1`, the growth is 102%.

For the molecule `COc1ccc(/C=N\NC(=O)c2ccncc2)cc1O`, the growth was 90.8%.

Take `Nc1cc2nc3ccccc3sc-2cc1=O`: the growth is 89.4%.

`N#CC1=C(N)Oc2c(ccc3ccccc23)C1c1cccs1` (configuration not stated): the growth was 52.5%.

Turning to `CCOC(=O)c1ccc2c(c1)nc(/C=C/c1ccc(Cl)cc1)n2-c1cc(C(C)(C)C)[nH]n1`, the growth is 79.6%.

Take `CCOC(=O)c1nc(Nc2cc(C)[nH]n2)c2ccccc2n1`: the growth is 89.4%.
